# Laboratory results from PubChem BioAssay AID1259422 (The Scripps Research Institute Molecular Screening Center, 2018).
# The whole screen tested about 640,000 compounds, of which about 9,300 (1.5%) were called active. Cut-off read from the data, not from the text of the source: active = inhibition above about 32%; inactive = the rest. The full list was thinned out, with actives kept by preference.
# Experiment: TEAD-YAP interaction inhibition, primary screen, TEAD-YAP interaction inhibitor project, luminescence, HEK-TIYL cells (AID 1259422);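 note: 0% = median of test compound wells and 100% = reference inhibitor wells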
# Conditions: TEAD-Gal4/YAP UAS-luciferase luminescence, at 9.12 µM, hits give high values
row,Compound,inhibition
1,CC(C)n1cnc2c(NC3CCN(Cc4ccccc4)CC3)nc(NC3CCN(Cc4ccccc4)CC3)nc21,23.1% (inactive)
2,Cc1ncc(-c2ccncn2)c(-c2ccc(C(F)(F)F)nc2)n1,6.09% (inactive)
3,CC1CN(C(=S)c2ccc(Br)cc2)CC(C)O1 (stereo unspecified),6.13% (inactive)
4,Cc1cc(C)cc(N2C(=O)N(c3cccc(Cl)c3)C3CS(=O)(=O)CC32)c1 (stereo unspecified),-20.4% (inactive)
5,C/C(=N\NC(=O)c1cccc(Br)c1)c1cc2ccc(O)cc2oc1=O,-10.3% (inactive)
6,CCNc1nc(NCCc2ccc(OC)cc2)c2ncn(Cc3ccc(C(F)(F)F)cc3)c2n1,12.1% (inactive)
7,CC(=O)N(C1=C(N2CCN(C)CC2)C(=O)c2ccccc2C1=O)c1cc(C)cc(C)c1,53.9% (active)
8,COc1ccccc1N1CCN(S(=O)(=O)c2ccc(F)c(C(=O)Nc3ccc(C(C)C)cc3)c2)CC1,-4.13% (inactive)
9,COc1cccc(NC(=O)CSc2nnc(-c3ccc(F)cc3)c(-c3ccc(F)cc3)n2)c1,16.5% (inactive)
10,Cc1nc2sc(-c3ccccc3)cc2c(=O)o1,41% (active)
11,Cc1ccc(-c2nn3cc(-c4ccccc4)c4c3n2CCCC4)cc1,-4.85% (inactive)
12,CCOc1ccccc1CN1CCOc2ccc(C(O)c3cccnc3)cc2C1 (stereo unspecified),5.37% (inactive)
13,COc1ccc(C[C@@H]2NC(=O)[C@@H]3C[C@H](NCc4cnn(-c5ccccc5F)c4)CN3C2=O)cc1,10.7% (inactive)
14,COC(=O)/C=C1/C(=O)Nc2ccccc21,63.4% (active)
15,CC(C)c1nnc(NC(=O)CCN2C(=O)C3C4C=CC(C4)C3C2=O)s1 (stereo unspecified),-6.27% (inactive)
16,COc1ccc(N=C2SC(C(=O)Nc3ccc(C)cc3C)CC(=O)N2CCc2ccc(OC)c(OC)c2)cc1 (stereo unspecified),9.84% (inactive)
17,CC1=CCC(C(=O)O)C(C(=O)Nc2nc3ccc(C)cc3s2)C1 (stereo unspecified),-1.36% (inactive)
18,CC(=O)O[C@@H]1C[C@H](c2ccc(F)cc2)N(C)C1=O,3.54% (inactive)
19,CN1CCN(c2ccc(-c3cc(NCCOc4ccccc4)nc(N)n3)cc2)CC1,23.1% (inactive)
20,NC(=O)c1c(NC(=O)c2ccc(Br)o2)sc2c1CCCC2,3.19% (inactive)
21,COc1ccc(-n2nnnc2-c2nc3ccccc3s2)cc1,74.2% (active)
22,CCC(CO)Nc1ccc2ncc(-c3ccc(N4CCOCC4)cc3)n2n1 (stereo unspecified),-1.73% (inactive)
23,CCOC(=O)N1CCN(c2cc(NCCO)c3c4c(onc24)-c2ccccc2C3=O)CC1,17.6% (inactive)
24,CC(C)(C)NC(=O)CCc1nc(-c2ccc(C(C)(C)C)cc2)no1,50.6% (active)

row,Compound,inhibition
1,COc1ccc(C(=O)N/N=C(\C)CC(=O)Nc2ccccc2)c(OC)c1,-36.2% (inactive)
2,Nc1nc(SC(c2ccccc2)c2ccccc2)nc2sc3c(c12)CCCC3,5.46% (inactive)
3,O=C(NCCc1ccccc1)c1ccc(C(=O)c2ccccc2)o1,-31.4% (inactive)
4,CC(C)n1cnc2c(NC3CCN(Cc4ccccc4)CC3)nc(-c3ccc(N4CCOCC4)nc3)nc21,36.3% (active)
5,O=C1C(=O)N(Cc2cccnc2)C(c2cccc(Br)c2)/C1=C(/O)c1ccccc1 (stereo unspecified),-12.1% (inactive)
6,CC(=O)Nc1ccc(Nc2nc(Nc3ccc(-n4ccnc4)cc3)nc3c2ncn3-c2ccsc2)cc1,24.8% (inactive)
7,O=C(Nc1ccc2c(c1)CN(C1CCOCC1)CC2)c1ccc(C(F)(F)F)cc1,17.5% (inactive)
8,NC(=O)c1ccc(-c2nccc(NC3CCN(Cc4ccccc4)CC3)n2)cc1,-1.25% (inactive)
9,CCCNc1ccc2ncc(-c3ccco3)n2n1,3.49% (inactive)
10,O=c1cc(-c2ccccc2)nc(NNc2ccccc2)[nH]1,2.03% (inactive)
11,Cc1cc(Nc2ccccc2Cl)n2nc(C)nc2n1,-1.89% (inactive)
12,Cc1cccc(NC(=O)CSc2nc3ccc([N+](=O)[O-])cc3[nH]2)c1,8.94% (inactive)
13,COc1ccc(C(=O)Nc2ccc3nc(N4CCCCC4)cc(C)c3c2)cc1OC,-0.5% (inactive)
14,COc1cccc(N2CCN(CC(=O)Nc3ccccc3C(N)=O)CC2)c1,91.2% (active)
15,COc1ccc(Cl)cc1Nc1c(-c2ccc3c(c2)OCC(=O)N3)c(=O)c1=O,2.85% (inactive)
16,CN1N=C(C(F)(F)F)/C(=N/OC(=O)c2ccc(Cl)cc2Cl)C1=O,6.23% (inactive)
17,COc1cccc(C2=CC(c3cccc(OC)c3)n3ncnc3N2)c1 (stereo unspecified),39.1% (active)
18,COc1cccc(C(=O)NC2(C(F)(F)F)NC(=O)N(c3ccccc3)C2=O)c1 (stereo unspecified),8.83% (inactive)
19,CC(=O)N1CCC(N(C(=O)CSCCNC(=O)c2ccccc2Cl)C2CC2)CC1,2.5% (inactive)
20,CCN(CC)C(=O)c1sc(NC(=O)c2c(-c3ccccc3)noc2C)c(C(=O)OC(C)C)c1C,2.03% (inactive)
21,O=C(NCCOc1ccccc1)c1cnc(N2CCN(c3ccccn3)CC2)s1,-4.73% (inactive)
22,CCOc1cc(C2CC(=O)NC(SCC(=O)OCc3ccccc3)=C2C#N)ccc1O (stereo unspecified),-6.79% (inactive)
23,Cc1ccc(NC2=C(Cl)C(=O)OC2OC(=O)c2ccccc2Br)cc1 (stereo unspecified),9.63% (inactive)
24,O=C(NC1CC1)c1cccc(N2CCc3ccccc3C2)n1,-13.8% (inactive)

row,Compound,inhibition
1,Cc1cc(C)c(OCCn2c(-c3ccc(Cl)cc3)nc3ccccc3c2=O)c(C)c1,-10.6% (inactive)
2,CC(C)[C@@H](Cn1nnc2ccccc21)NC(=O)c1ccc(N2CCCCS2(=O)=O)cc1,-3.11% (inactive)
3,CCCCn1c(N)c(N2CCOCC2)c(=O)[nH]c1=O,2.71% (inactive)
4,COc1cccc(/C=N/NC(=O)c2cccc(NC(=O)c3ccc(F)cc3)c2)c1O,28.7% (inactive)
5,O=C(Nc1ccc(-c2cn3ccccc3n2)cc1)c1ccc(Br)cc1,-5.14% (inactive)
6,CCOc1ccc(NC(=O)c2ccc3c(=O)n(-c4ccc(F)cc4)c(=S)[nH]c3c2)cc1,4.1% (inactive)
7,Cc1ccc(Nc2nc(-c3ccc(Cl)cc3)cs2)cc1,-86.7% (inactive)
8,Cc1cc(OC2CCN(C(=O)c3ccc4[nH]ncc4c3)CC2)ncc1Cl,6.71% (inactive)
9,O=C(N/N=C/c1c(O)ccc2ccccc12)c1cc([N+](=O)[O-])cc([N+](=O)[O-])c1,3.24% (inactive)
10,O=C(Nc1ccc(Br)cc1)c1cc2ccccc2c(=O)o1,-8.82% (inactive)
11,Cc1ccccc1CCNCc1ccc(C(=O)O)s1,-4.88% (inactive)
12,CC(=O)Oc1cccc(C(=O)Nc2ccc(C)c(C)c2)c1,62.5% (active)
13,CCOc1ccc(C(NC(=O)c2cc(OC)c(OC)c(OC)c2)c2cc(Cl)c3cccnc3c2O)cc1 (stereo unspecified),9.91% (inactive)
14,O=C(COc1cc(Cl)ccc1Cl)NCc1ccco1,-2.94% (inactive)
15,Clc1ccccc1OCc1nn2c(Cc3ccccc3)nnc2s1,-7.7% (inactive)
16,COCCNc1c(C(C)Cc2ccc3c(c2)OCO3)nc2cnccn12 (stereo unspecified),-1.93% (inactive)
17,CCC(=O)C1=C(c2ccc(Cl)cc2)N(C(=O)CC)n2cnnc2S1,15.1% (inactive)
18,Cn1c(C2COc3ccccc3O2)nc2ccc(-c3cn[nH]c3)cc21 (stereo unspecified),-90.1% (inactive)
19,O=C(CN1C(=O)c2ccccc2C1=O)Nc1ccc(O)cc1,-11.7% (inactive)
20,COCCCNC(=O)/C(C#N)=C/c1ccc(-c2cccc(Cl)c2Cl)o1,1.01% (inactive)
21,CCOc1ccc(O)c(/C=N/NC(=O)CNc2ccc3ccccc3c2)c1,-7.17% (inactive)
22,COc1cc(OC)cc(C(=O)N/N=C(\C)CC(=O)Nc2ccccc2-c2ccccc2)c1,51.5% (active)
23,CC(C)n1cnc2c(NCCCN3CCCC3=O)nc(-c3csc4ccccc34)nc21,3.47% (inactive)
24,COc1ccc(CCNc2ncnc3nc(-c4ccc(C(N)=O)cc4)[nH]c23)cc1,-4.01% (inactive)

row,Compound,inhibition
1,COc1cc(C#N)cc(Cl)c1OC(C)=O,3.38% (inactive)
2,Cc1cnc(Nc2ccc(C(F)(F)F)cc2)nc1Nc1ccccc1,11.3% (inactive)
3,Cc1cccc2nc(CNC(=O)CCCn3nnnc3CN3CCC(C)CC3)cn12,3.48% (inactive)
4,COCCNC(=O)/C=C/c1ccc(Br)cc1,-24.8% (inactive)
5,O=C1C(Nc2ccc(O)cc2)=C(n2nnc3ccccc32)C(=O)c2ccccc21,27.1% (inactive)
6,O=C(CCCn1nnc(-c2ccccc2F)n1)c1ccc(O)cc1,-5.05% (inactive)
7,Cc1cc(C(=O)COC(=O)C(CC(C)C)NC(N)=O)c(C)n1Cc1cccs1 (stereo unspecified),66.1% (active)
8,c1ccc(-c2ncn[nH]2)c(Nc2ccnc(Nc3ccc(N4CCOCC4)cc3)c2)c1,44% (active)
9,CC(C)(C)c1ccc(OCC(=O)Nc2cc([N+](=O)[O-])ccc2O)cc1,77.8% (active)
10,Clc1ccc(-c2cc(NCCCn3ccnc3)ncn2)cc1,-76.3% (inactive)
11,O=C(O)CCN1C(=O)/C(=C\c2ccc(C(=O)O)cc2)SC1=S,-5.44% (inactive)
12,CC(=O)c1cccc(NC(=O)c2nn3c(C(F)(F)F)cc(-c4ccc(Br)cc4)nc3c2Cl)c1,2.9% (inactive)
13,CC(Oc1cccc2cccnc12)C(=O)NNC(=S)NC(=O)c1cc2ccccc2oc1=O (stereo unspecified),3.86% (inactive)
14,CCN1C(=O)/C(=C\c2cc(C)n(-c3ccccc3)c2C)C(C(=O)OC)=C1C,36.6% (active)
15,c1ccc(N2CCN(N=C3c4ccccc4-c4ccccc43)CC2)nc1,-13.3% (inactive)
16,S=C(Nc1nc2ccccc2[nH]1)Nc1nc2ccccc2[nH]1,-3.78% (inactive)
17,O=C(O)c1nnn(-c2ccccc2)c1C(=O)O,5.21% (inactive)
18,COc1cc(C(=O)Nc2ncc(Cc3ccccc3Cl)s2)cc(OC)c1OC,57.5% (active)
19,CC(=O)c1ccc(N2Cc3ccccc3C2)cc1,38.4% (active)
20,Cc1c(CN2CCCC(CNC(=O)c3ccc4c(c3)OCO4)C2)[nH]c2ccccc12 (stereo unspecified),13.5% (inactive)
21,COc1ccccc1-c1cc2nc(C)c(CCC(=O)O)c(C)n2n1,48.5% (active)
22,Cc1ccc(C)c2nc(SCC(=O)N3CC(=O)Nc4ccccc43)c(C#N)cc12,-2.34% (inactive)
23,Cc1cc(Nc2ccc(N3CCOCC3)cc2)nc(NCc2ccc3c(c2)OCO3)n1,38.4% (active)
24,CC(=O)c1ccc(OC(=O)c2ccccc2Cl)cc1,7.46% (inactive)
